Sampled rows, rich in hits. Any-hit rate of the full collection: about 3.4%.
FBW7 act – FBW7 E3 ligase activators, primary screen, biochemical, AlphaScreen, human; F-box/WD repeat-containing protein 7 (Homo sapiens), Q969H0; AlphaScreen FBW7–phospho-cyclin E peptide binding, activator screen; normalized activity (activation), % at 26.1 µM; 0.13% of 650,000 active; in the data active = normalized activity above about 1.9%;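 also: purified mutant Fbw7 with reduced substrate affinity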
MITF inh – MITF inhibitors, primary screen, biochemical, AlphaScreen, human; 0.91% of 650,000 active; Microphthalmia-associated transcription factor (Homo sapiens), O75030; AID 1259374, 2018; inhibition, % at 2.6 µM; AlphaScreen MITF homodimerization, bead proximity signal; in the data active = inhibition above about 50%;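 also: 0% = vehicle wells with protein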
GPR151 activ – activators of human GPR151, primary screen, cell-based, PathHunter beta-arrestin, luminescence; G-protein coupled receptor 151 (Homo sapiens), Q8TDV0; PathHunter beta-arrestin GPR151 cells; activation, % at 11.2 µM; 1% of 650,000 active; AID 1508602, 2020; in the data active = activation above about 4.9%;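 also: 0% = median of compound wells and 100% = cells with positive control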
Target sequence (Q8TDV0 whole entry, looked up): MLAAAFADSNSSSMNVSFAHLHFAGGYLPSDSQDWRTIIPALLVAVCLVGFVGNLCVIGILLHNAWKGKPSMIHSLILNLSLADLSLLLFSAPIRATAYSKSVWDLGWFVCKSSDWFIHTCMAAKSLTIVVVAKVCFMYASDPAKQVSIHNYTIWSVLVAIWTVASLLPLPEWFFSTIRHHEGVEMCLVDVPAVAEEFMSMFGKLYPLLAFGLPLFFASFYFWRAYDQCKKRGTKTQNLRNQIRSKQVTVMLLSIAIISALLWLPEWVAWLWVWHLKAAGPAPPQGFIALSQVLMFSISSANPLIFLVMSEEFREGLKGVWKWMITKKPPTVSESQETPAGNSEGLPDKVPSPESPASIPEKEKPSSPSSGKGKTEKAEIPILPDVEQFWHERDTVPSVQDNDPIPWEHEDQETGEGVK
TEAD-YAP inh – TEAD-YAP interaction inhibition, primary screen, TEAD-YAP interaction inhibitor project, luminescence, HEK-TIYL cells. TEAD-Gal4/YAP UAS-luciferase luminescence. inhibition, % at 9.12 µM. 1.4% of 640,000 active; in the data active = inhibition above about 32%;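 also: 0% = median of test compound wells and 100% = reference inhibitor wells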
* hit, by the source's call; ! = not active in a repeat.

SMILES | FBW7 act | MITF inh | GPR151 activ | TEAD-YAP inh
COc1ccc(N=CC2=C(O)c3ccccc3C2=O)cc1 | 0 | 15 | -4 | 43*
O=c1/c(=C\c2cccc([N+](=O)[O-])c2)sc2nc(-c3ccccc3)c(-c3ccccc3)n12 | 0 | -3 | 1 | 4
Cn1nccc1Nc1nc(NCCCN2CCCC2=O)c2ncn(-c3ccccc3)c2n1 | 0 | 11 | 1 | 10
CNc1nc(-c2ccc3c(c2)CCN3C(=O)C2CC2)cs1 | 0 | -2 | 1 | 63*
COc1ccc(C2C=C(c3ccc(F)cc3)Nc3ncnn32)c(OC)c1 (stereo unspecified) | 0 | 7 | -1 | -3
CCOC(=O)CCC(C(=O)c1ccccc1)C(=O)C(C)(C)OC (stereo unspecified) | 0 | -5 | -1 | -5
CN1CCN(c2ccc(-c3cc(C(=O)NCc4nc5ccccc5[nH]4)ccn3)cc2)CC1 | 0 | 0 | -2 | 88*
Oc1cccc(-c2cnn3c(NCc4cccs4)ccnc23)c1 | 0 | 3 | -2 | 99*
COC(=O)c1ccc(/C=N/NC(=O)COc2ccc(Br)cc2OC)cc1 | 0 | 1 | 0 | 9
COc1cc2nc(Nc3nc4ccccc4n3C)nc(NCCCN3CCCC3=O)c2cc1OC | 0 | 0 | -2 | -6
COCc1cc(C)nc2sc(C(=O)Nc3cccc(C(C)=O)c3)c(N)c12 | 1 | -4 | 3 | -74
CCOC(=O)c1c(C)[nH]c(C(=O)C(C)Nc2ccccc2OCC)c1C (stereo unspecified) | 0 | 5 | 0 | -3
Cc1cc(C(F)(F)F)nc(Sc2ccc([N+](=O)[O-])cn2)n1 | 0 | 24 | -1 | 60*
COc1cccc(CC(=O)Nc2nc(C(C)(C)C)cs2)c1 | 1 | 7 | 0 | -10
CCOc1cc(Cl)c(CNCCCO)cc1OCC | 0 | 10 | 2 | 9
Oc1ccc(/C=N/Nc2ncc(-c3ccccc3)cn2)c(O)c1 | -1 | 31 | -1 | 62*
CCOc1ccc(-n2c(=S)sc3c(=O)n(-c4ccccc4C)c(SCC(=O)Nc4cccc(OC)c4)nc32)cc1 | 0 | 16 | -1 | 7
CSc1ccc(Cl)c(C(=O)Nc2cccc(C)n2)c1 | 0 | 7 | -1 | 2
Cc1cccc(NC(=O)c2sc3nc(C)cc(C(F)(F)F)c3c2N)n1 | 0 | 9 | 1 | 48*
Nc1ccc2oc(-c3cc(I)ccc3Cl)nc2c1 | 0 | 13 | 0 | 34*
CCOC(=O)N1CCN(c2c(NCCCN(CC)c3cccc(C)c3)c(=O)c2=O)CC1 | 0 | 68* | 1 | 6
O=C(N/N=C\c1c(O)ccc2ccccc12)c1ccccc1O | 0 | 32 | 1 | 81*
CCCOC(=O)c1c(NC(=O)/C=C/C(=O)O)sc2c1CCCC2 | 0 | 5 | -1 | 37*
O=C(CN1CCN(S(=O)(=O)c2cccc([N+](=O)[O-])c2)CC1)c1ccc(F)cc1 | 0 | 12 | -1 | -1
O=C(Nc1ccc2c(c1)CN(C(=O)c1ccco1)CC2)c1ccc(F)c(F)c1 | 0 | -1 | 1 | -13
SMILES | FBW7 act | MITF inh | GPR151 activ | TEAD-YAP inh
CCOC(=O)c1cc(-c2ccc(N(CC)CC)cc2)no1 | 5.3* | 11 | 0 | -58
COc1ccc(CCN2C(=O)CC(C(=O)NCCc3ccccc3)SC2=Nc2ccc(F)cc2)cc1OC (stereo unspecified) | 1 | 19 | -1 | 9
CN(C)c1ccc(/C=C2/SC(=S)N(CC(=O)O)C2=O)cc1 | 0 | 18 | -1 | 19
Cc1ccc(-c2cnc(SCC(=O)N3CCCC3)n2C)cc1 | 0 | -17 | -1 | 58*
CC1CC(C)(C)NC(=S)N1CCCC(=O)N1c2ccccc2CC1C (stereo unspecified) | 0 | 16 | 1 | 6
Cc1ccc(C2=NN=C(NC(=O)CSc3nnc(C)s3)SC2)cc1 | 0 | 13 | -1 | 55*
CC(C)c1ccc(/C=C2\C(=O)ON=C2c2ccccc2)cc1 | 0 | 57* | 0 | -3
c1ccc(OCCCn2ccnc2)cc1 | 0 | -1 | 0 | 7
Cc1ncn(-c2ccc(Nc3nccc(-c4ccc(N5CCCC(O)C5)c(C#N)c4)n3)cc2)n1 (stereo unspecified) | 0 | -6 | 2 | 35*
COC(=O)CNS(=O)(=O)c1ccc(OC)c([N+](=O)[O-])c1 | 1 | 16 | -3 | -3
COc1ccc(N(CC(=O)NC2CCCCC2)S(=O)(=O)c2ccccc2)cc1Cl | 0 | 16 | 1 | -4
COCC(C)n1c(C)cc(C(=O)COC(=O)c2cccn2C)c1C (stereo unspecified) | 0 | 11 | -2 | 67*
CCOc1ccc(OCC)c(NC(=O)C2CCN(S(=O)(=O)c3ccccc3)CC2)c1 | 0 | 5 | 0 | -2
CCN1/C(=C/c2cccc[n+]2C)Sc2ccc(OC)cc21 | 0 | 2 | 0 | 84*
CC(C)(C)c1ccc(C(=O)OCC(=O)Nc2ccccc2C#N)cc1 | 1 | -7 | 0 | 9
COc1ccc(C(=O)Nn2c(SCc3cccnc3)nc3ccccc3c2=O)cc1 | 0 | -14 | -1 | 66*
O=C(Cc1ccc2c(c1)OCCO2)Nc1ccc2ccccc2c1 | 0 | 0 | 0 | 42*
CC(C)C(=O)/C(=C/c1ccc(Cl)cc1Cl)n1cncn1 | 0 | 8 | 1 | 73*
COc1ccc(NC(=O)c2cc3cccc(OC)c3o/c2=N\c2sc3c(c2C#N)CCCC3)cc1 | 0 | 2 | 1 | -8
COc1ccc(/C=C2/N=C(c3ccccc3C)OC2=O)cc1OC | 0 | 18 | 4 | 14
Cc1cc([N+](=O)[O-])ccc1NC(=O)Cc1ccc(F)cc1 | 0 | -7 | 0 | 8
COc1ccc(-c2ncc(C(=O)NCc3cccc(C(F)(F)F)c3)s2)cc1 | 0 | 0 | -3 | -2
CCN(CC)c1ccc(/C=N/Nc2ncnc(N)c2[N+](=O)[O-])cc1 | -1 | -13 | -9 | 91*
O=C(NCCOc1ccccc1)c1cccc(Nc2ccc(N3CCOCC3)cc2)n1 | 0 | 1 | 4 | 47*
Nc1ccc(-c2cn3c4c(sc3n2)CCCC4)cc1 | 0 | -9 | 0 | 27
Cc1nc2ccccc2n1CC1CCN(S(=O)(=O)/C=C/c2ccccc2)CC1 | 0 | -3 | 0 | 33*
CN1CCN(C(=O)c2cc(-c3ccc(Br)cc3)on2)CC1 | 0 | 2 | -1 | -43
CCN(CC)S(=O)(=O)c1cc(C(=O)Nc2cccc(O)c2)ccc1C | 0 | 5 | -2 | 85*
COc1ccc(-c2cnc3c(Nc4cccc(N(C)C)c4)nccn23)cc1 | 1 | 10 | 0 | -46
